Compound activity deposited in PubChem by Broad Institute.
FGF22 binding-1 = shifts melting point of recombinant human FGF22; Q9HCT0; recombinant FGF22 thermal shift, SYPRO orange fluorescence; percent of sucrose octasulfate shift, DMSO zero; activity (Tm shift, normalised), % at 9.99 µM; 340,000 tested, 1.5% active;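 active = mean Tm shift, scaled 0 neutral to 100 positive control, at about 1.3% or above, every replicate too, limit read from the data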
Target sequence (Q9HCT0 whole entry, looked up): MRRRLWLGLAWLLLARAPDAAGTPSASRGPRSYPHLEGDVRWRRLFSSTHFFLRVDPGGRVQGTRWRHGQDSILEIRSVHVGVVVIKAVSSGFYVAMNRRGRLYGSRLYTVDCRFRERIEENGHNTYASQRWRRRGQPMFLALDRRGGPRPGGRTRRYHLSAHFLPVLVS
CASP6 VEID inh = blocks human caspase-6 cleavage activity; inhibition, % at 12.5 µM; 350,000 tested, 0.53% active; purified caspase-6, Z-VEID-R110 cleavage fluorescence; P55212; AID 686996;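 active = mean inhibition across replicates at least about 35%, with every replicate also reaching that limit, limit read from the data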;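 also: 0% = median of neutral control wells and 100% = no fluorescence left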
Target sequence (P55212 24-179 limits assumed): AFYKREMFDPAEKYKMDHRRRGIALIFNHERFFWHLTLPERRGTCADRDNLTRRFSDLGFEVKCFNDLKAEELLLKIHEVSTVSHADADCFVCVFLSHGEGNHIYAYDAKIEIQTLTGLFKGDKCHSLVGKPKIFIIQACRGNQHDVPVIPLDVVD
Target sequence (P55212 194-293 limits assumed): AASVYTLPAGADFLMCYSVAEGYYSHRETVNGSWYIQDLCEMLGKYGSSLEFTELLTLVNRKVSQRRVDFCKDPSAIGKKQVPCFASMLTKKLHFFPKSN
SIRT5 inh = blocks human SIRT5 desuccinylation of peptide. inhibition, % at 15 µM. Purified SirT5, succinyl-peptide AMC, trypsin-coupled fluorescence. 330,000 tested, 1.1% active. AID 652115; in the data active = inhibition above about 15%
INS-1E GSIS act = primary screen for activators of insulin secretion dependent on glucose, INS-1E cells, GLuc reporter luminescence; INS-1E GLuc reporter insulin secretion, 2-3 h; activation, % at 16.6 µM; 370,000 tested, 0.61% active;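 active = lowest replicate activation of at least 40%, so every replicate reaches that level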;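 also: 0% = median of neutral control wells and 100% = median of IBMX positive control wells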
ERAP1 HTS inh = ERAP1 (human) enzyme inhibition; Q9NZ08; recombinant ERAP1, Leu-AMC fluorescence, 60 min; inhibition, % at 10.7 µM; 340,000 tested, 0.15% active; AID 652197;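 active = mean replicate inhibition of at least 30%, or all replicates individually reaching that 30% level; inactive = mean below 30% and not every replicate reaching it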;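 also: 0% = neutral control wells and 100% = L-leucinethiol positive control wells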
FGF22 binding-2 = binds human FGF22 shifting its melting temperature. shares compounds with FGF22 binding-1. recombinant FGF22 thermal shift, SYPRO orange fluorescence. thermal shift activity, °C (ΔTm) at 38 µM. 1,000 tested, 2% active. AID 720646;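 active = fitted rise in melting shift crosses a set limit at or below the top valid dose tested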
TSA no protein = shows thermal shift signal without protein, FGF22 counter-screen; AC50, µM (titrated, usually from 38 µM); shares compounds with FGF22 binding-1; compound-only SYPRO orange thermal shift counter-screen, no protein; 1,000 tested, 2% active; AID 743019;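 active = rising signal whose fitted curve reaches the 0.54 level within the top valid dose, showing a melting point, actives reach about 13 µM in these data; inactive = the rest, including activity in the opposite direction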; also: value is where the raw curve crosses a fixed level and not half-maximal
CASP1 counter = selectivity counter-screen: inhibitors of human caspase-1; 100 tested, under 10 active; shares compounds with CASP6 VEID inh; purified caspase-1, Z-YVAD-R110 cleavage fluorescence; activity change, negative = inhibition, % at 35 µM;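 active = compounds lowering fluorescence whose fitted half-maximal concentration is no more than twice their top tested dose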
Active calls of the source: *; i = inactive; · = no result shown; [ ] = dose if it differs, or a comment. An excerpt weighted towards active compounds, which were near 3.3% of everything screened.

SMILES	FGF22 binding-1	CASP6 VEID inh	SIRT5 inh	INS-1E GSIS act	ERAP1 HTS inh	CASP1 counter	others
COc1cc(NC(C)CCCNC(C)C)c2ncccc2c1OC (centres undefined)	-1	38*	·	15	2	1
O=C(NN=Cc1c[nH]c2ccccc12)NN=Cc1c[nH]c2ccccc12	0	1	·	-17	-2	·
CCN(c1ccccc1)S(=O)(=O)c1cc(OC)ccc1OC	·	·	·	30	·	·
C[C@H]1CN([C@@H](C)CO)S(=O)(=O)c2ccc(/C=C/c3ccccc3)cc2O[C@@H]1CN(C)Cc1ccc(C(=O)O)cc1	1.6*	2	25*	-9	0	·	FGF22 binding-2=0.062[42 µM];TSA no protein=i
CCCN1C[C@@H](C)[C@@H](OC)CN(C)C(=O)c2ccc(NC(=O)Nc3cccc(F)c3)cc2OC[C@H]1C	0	0	2	-16	-4	·
COc1cc(NCCCCC(C)N)c2nccc(C)c2c1 (centres undefined)	0	93*	·	·	0	-5
COc1cc(OC)c(C(=O)OCC(=O)NCC2CCCCC2)cc1OC	9.3*	4	-3	15	7	·	FGF22 binding-2=0.065;TSA no protein=i
Oc1cc(O)cc(C=Cc2ccc(O)c(O)c2)c1	2.0*	76*	·	·	31*	-8	FGF22 binding-2=0.073;TSA no protein=i
O=C1NCCOCc2cnnn2CC[C@@H]1Cc1ccc(F)cc1	·	·	·	-2	·	·
Cc1ccccc1C(=O)NCC(=O)OC(C)C(=O)Nc1cccc(S(=O)(=O)N2CCOCC2)c1 (centres undefined)	1.5*	0	1	0	0	·	FGF22 binding-2=0.088;TSA no protein=i
Oc1cc(NCCN2CCOCC2)cc2cccnc12	0	90*	-3	-9	0	-2
O=c1[nH]c(Nc2ccc(F)cc2)cc2ccccc12	·	100*	2	-5	1	6
O=C(N[C@H]1CC[C@H](CCNS(=O)(=O)c2ccc(Cl)cc2)O[C@@H]1CO)c1cnccn1	0	1	-2	8	0	·
O=C(CNC(=O)c1cccc(Br)c1)N/N=C/c1cn[nH]c1-c1ccccc1	0	1	-4	-20	11	·
O=S(=O)(c1ccccc1)N1CCCCN2[C@H](CO)[C@@H](c3ccc(-c4ccccc4F)cc3)[C@@H]2C1	·	·	·	-23	·	·
CO[C@@H]1CN(C)C(=O)c2cc(NC(=O)c3nc4ccccc4s3)ccc2OC[C@H](C)NC[C@H]1C	0	-1	·	19	2	·
COc1ccc(OC)c(NC(=O)CSc2nc3[nH]c(=O)cc(O)c3s2)c1	0	-2	3	-7	1	·
Cc1oc2c(cc(NS(=O)(=O)c3ccc(C(C)C)cc3)c3ccccc32)c1C(=O)O	-1	39*	3	-9	2	12
Cc1ccc(NC(=O)CN(C)C(=O)c2cccc(-n3cccc3)c2)cc1	0	82*	2	-24	4	11
CCN1C(=O)c2cccc3c(S(=O)(=O)Nc4ccc(O)c(C(=O)O)c4)ccc1c23	8.4*	14	5	7	2	·	FGF22 binding-2=0.045;TSA no protein=i
COc1ccc2c3c([nH]c2c1)[C@@H](CO)N(C(=O)CN1CCOCC1)CC31CN(C)C1	·	·	·	26	·	·
O=C1CCC(=O)N1CCSC(=S)N1CCSCC1	0	0	0	-30	7	·
CCCc1nc2c(=O)n(C)c(=O)nc-2n(C)n1	0	96*	1	-40	3	-12
Cc1ccc(S(=O)(=O)N2C(c3ccc(Cl)c(Cl)c3)CC=C(C(=O)O)C2c2ccc(Cl)cc2)cc1 (centres undefined)	1	22	-3	8	0	·
O=[N+]([O-])c1ccc2nc(-c3ccc(Cl)cc3)[nH]c2c1	1.8*	1	-2	-7	-4	·	FGF22 binding-2=0.059;TSA no protein=i
CCOC(=O)c1sc2nc(OCCN3CCOCC3)cc(C)c2c1N	0	82*	17*	10	1	5
